Laboratory results: PubChem BioAssay
A number with no mark means an inactive call. No rule for the calls is given here.

target: Pantothenate synthetase (Mycobacterium tuberculosis (strain ATCC 25618 / H37Rv)) (UniProt P9WIL5); experiment: Recombinant Mtb pantothenate synthetase (PanC) inhibitors, coupled enzyme, confirmatory (AID 375); details: coupled enzyme assay; at 10 µM, hits give high values;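 also: 0% = full reaction with vehicle and 100% = no enzyme background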
Sequence (P9WIL5 whole entry, looked up): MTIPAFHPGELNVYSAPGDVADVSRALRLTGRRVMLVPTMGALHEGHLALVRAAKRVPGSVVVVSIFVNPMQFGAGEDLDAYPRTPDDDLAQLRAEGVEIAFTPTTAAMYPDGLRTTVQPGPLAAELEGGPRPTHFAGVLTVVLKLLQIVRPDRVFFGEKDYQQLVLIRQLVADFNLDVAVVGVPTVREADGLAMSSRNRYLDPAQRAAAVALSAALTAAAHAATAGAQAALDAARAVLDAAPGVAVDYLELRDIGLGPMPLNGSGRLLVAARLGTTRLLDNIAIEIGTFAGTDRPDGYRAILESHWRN

| SMILES | inhibition |
| --- | --- |
| O=c1c2cc3ccccc3n2cnn1Cc1ccccc1F | 0% |
| CCn1cc(C(=O)NCC2CCCO2)c(=O)c2cc(S(=O)(=O)N(C)C3CCCCC3)ccc21 (configuration not stated) | 5% |
| CC(=O)Oc1ccc(C(c2ccc(OC(C)=O)cc2)c2ccccn2)cc1 | 0% |
| CCOC(=O)CCNC(=O)Nc1ccc2nc(C)n(Cc3ccccc3Cl)c(=O)c2c1 | 5% |
| CCOC(=O)c1ccccc1NC(=O)c1ccc2c(=O)n3c(nc2c1)CCCCC3 | 0% |
| CCCc1nc2ccccc2c2nc(N)nn12 | 5% |
| COc1ccccc1N1CCN(S(=O)(=O)CC23CCC(CC2=O)C3(C)C)CC1 (configuration not stated) | 1% |
| CCOC(=O)c1cccc(NC(=O)CSc2nnc(C3CCCCC3)n2C)c1 | 2% |
| CC(C)[C@H](NC(=O)NC1CCCC1)C(=O)O | 0% |
| COc1ccccc1CNC(=O)N[C@@H](Cc1ccccc1)C(=O)O | 6% |
| CC1Cc2ccccc2N1C(=O)CSc1nc2ccccc2n1CC(=O)N1CCOCC1 (configuration not stated) | 0% |
| COc1ccc2cc(C#N)c(SCC(=O)N3CCCC3)nc2c1 | 7% |
| CCOC(=O)c1cc2cc(F)ccc2nc1C | 1% |
| CC1Cc2nc(SCC(=O)Nc3ccc(F)cc3F)n(C)c(=O)c2S1 (configuration not stated) | 0% |
| CCc1c(C)nc2ncnn2c1N1CCC(C(=O)NCc2cccc(OC)c2)CC1 | 0% |
| c1ccc(OCCCn2nnc(-c3cccnc3)n2)cc1 | 3% |
| O=C(c1ccc(Cl)c(F)c1F)N1CCCC1 | 3% |
